“And” between values parts separate entries of the source, which are not always exact repeats. Identical values can stand only once. Among all 5,500 compounds or so, about 2,000 (36%) were called active. Not shown: some 18% with an inconclusive outcome. No stated cut-off is given here; in the data, active means normalized growth mostly below about 0.91 (no sharp cut-off); inconclusive means no clear call, values can overlap the other calls; inactive means mostly above about 0.92. The list shows a part of the results.
Experiment: chemical genetic growth profiling, strain panel (AID 1159580);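 further: tested at 20 µM; growth read once vehicle control cultures reached saturation at 30 °C; 1 = growth at the plate median or of vehicle wells; lower values mean less growth of the strain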
Settings: S. cerevisiae deletion strains, growth OD

Measured: normalized growth

CC1=C(CC(=O)O)c2cc(F)ccc2/C1=C\c1ccc(S(C)=O)cc1 (stereo unspecified)
inactive: locus YAL013W, strain DEP1, hits give low values 1 | locus YAL021C, strain ccr4, hits give low values 1.02 | locus YAL026C, strain drs2, hits give low values 1.02 | locus YAL030W, strain snc1, hits give low values 1.01 | locus YAL040C, strain CLN3, hits give low values 0.99 | locus YBL061C, strain skt5, hits give low values 1.02 | locus YBR009C, strain hhf1, hits give low values 1.01 | locus YBR021W, strain FUR4, hits give low values 1.03 | locus YBR023C, strain chs3, hits give low values 1.02 | locus YBR171W, strain sec66, hits give low values 1.02 | locus YBR229C, strain ROT2, hits give low values 1 | locus YBR231C, strain swc5, hits give low values 1.03 | locus YBR279W, strain paf1, hits give low values 1.01 | locus YCL011C, strain gbp2, hits give low values 1.03 | locus YCL016C, strain dcc1, hits give low values 1.01 | locus YCL029C, strain bik1, hits give low values 1.02 | locus YCL061C, strain MRC1 (second series), hits give low values 1.01 | locus YCL061C, strain MRC1, hits give low values 1.02 | locus YCL069W, strain vba3, hits give low values 1.02 | locus YCR088W, strain abp1, hits give low values 1.02 | locus YDL005C, strain med2, hits give low values 1.02 | locus YDL035C, strain GPR1, hits give low values 1.01 | locus YDL040C, strain nat1, hits give low values 1.01 | locus YDL074C, strain BRE1, hits give low values 0.981 | locus YDL101C, strain DUN1, hits give low values 1.01 | locus YDL134C, strain PPH21, hits give low values 0.999 | locus YDL185W, strain tfp1, hits give low values 1 | locus YDL192W, strain arf1, hits give low values 1.02 | locus YDR001C, strain nth1, hits give low values 1.02 | locus YDR069C, strain doa4, hits give low values 1.01 | locus YDR101C, strain arx1, hits give low values 1.06 | locus YDR137W, strain rgp1, hits give low values 1.02 | locus YDR150W, strain NUM1, hits give low values 0.996 | locus YDR159W, strain sac3, hits give low values 1.02 | locus YDR162C, strain NBP2, hits give low values 1.01 | locus YDR195W, strain ref2 1.04 | locus YDR297W, strain sur2, hits give low values 1.02 | locus YDR318W, strain mcm21, hits give low values 1.02 | locus YDR334W, strain swr1, hits give low values 1.02 | locus YDR335W, strain msn5, hits give low values 1.01 | locus YDR363W, strain ESC2, hits give low values 0.995 | locus YDR388W, hits give low values 1.03 | locus YDR392W, strain spt3, hits give low values 0.996 | locus YDR502C, strain sam2, hits give low values 1.02 | locus YEL003W, strain gim4, hits give low values 1.02 | locus YEL037C, strain rad23, hits give low values 1.02 | locus YEL061C, strain CIN8 (second series), hits give low values 1.03 | locus YEL061C, strain CIN8, hits give low values 1.01 | locus YER002W, strain NOP16, hits give low values 0.993 | locus YER015W, strain faa2, hits give low values 1.01 | locus YER016W, strain bim1, hits give low values 1 | locus YER110C, hits give low values 1.03 | locus YER111C, strain swi4, hits give low values 1.03 | locus YER155C, strain BEM2 (second series), hits give low values 1.03 | locus YER155C, strain BEM2, hits give low values 1.01 | locus YER167W, strain BCK2, hits give low values 1.01 | locus YFR010W, strain ubp6, hits give low values 1.02 | locus YGL078C, strain dbp3, hits give low values 1.02 | locus YGL086W, strain mad1, hits give low values 1.01 | locus YGL167C, strain pmr1, hits give low values 1.03 | locus YGL173C, strain kem1, hits give low values 1.02 | locus YGL227W, strain vid30, hits give low values 1.03 | locus YGL240W, strain doc1, hits give low values 1.01 | locus YGL248W, strain PDE1, hits give low values 0.999 | locus YGL253W, strain hxk2, hits give low values 1.02 | locus YGR078C, strain PAC10, hits give low values 1.01 and 0.998 | locus YGR135W, strain pre9, hits give low values 1 | locus YGR229C, strain SMI1, hits give low values 0.977 | locus YGR252W, strain gcn5, hits give low values 0.982 | locus YHR013C, strain ard1, hits give low values 1.03 | locus YHR027C, strain rpn1, hits give low values 1.02 | locus YHR030C, strain SLT2, hits give low values 1.01 and 0.982 | locus YHR079C, strain IRE1 (second series), hits give low values 1.03 | locus YHR079C, strain IRE1, hits give low values 0.988 | locus YHR094C, strain hxt1, hits give low values 1.02 | locus YHR129C, strain ARP1, hits give low values 0.996 | locus YHR142W, strain chs7, hits give low values 1.02 | locus YHR200W, strain rpn10, hits give low values 1.03 | locus YIL066C, strain RNR3, hits give low values 1 | locus YIL073C, strain SPO22, hits give low values 1.04 | locus YIL125W, strain kgd1, hits give low values 1.02 | locus YIR030C, strain dcg1, hits give low values 1.02 | locus YJL092W, strain hpr5, hits give low values 1.02 | locus YJL095W, strain BCK1 (second series), hits give low values 1.02 | locus YJL095W, strain BCK1, hits give low values 0.992 and 0.97 | locus YJL115W, strain asf1, hits give low values 1.03 | locus YJL129C, strain trk1, hits give low values 1.03 | locus YJL134W, strain LCB3, hits give low values 1.01 | locus YJL154C, strain vps35, hits give low values 1.02 | locus YJL164C, strain tpk1, hits give low values 1.01 | locus YJL166W, strain qcr8, hits give low values 1.01 | locus YJL168C, strain set2, hits give low values 1.02 | locus YJL187C, strain SWE1 (second series), hits give low values 1.01 | locus YJL187C, strain SWE1, hits give low values 1.02 | locus YJR043C, strain POL32, hits give low values 1 | locus YJR066W, strain TOR1, hits give low values 0.924

Source: PubChem BioAssay AID1159580 (chemical genetic matrix, 2015)
